Hits are enriched below; roughly 0.84% of the tested compounds scored in any of these assays.
PPARg SRC1 recr – PPARgamma agonists recruiting SRC-1 coactivator, primary screen, biochemical | PPARgamma-SRC-1 coactivator recruitment biochemical assay | Peroxisome proliferator-activated receptor gamma (Homo sapiens), P37231 | 0.41% of 200,000 active | AID 631, 2007 | activation, % at 8 µM; in the data active = activation above about 19%;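 note: 0% = DMSO and 100% = reference agonist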
PPARg SRC-3 ag – PPARgamma agonists recruiting SRC-3 coactivator, primary screen, biochemical; biochemical PPARgamma/SRC-3 coactivator recruitment assay; activation, % at 8 µM; 0.26% of 200,000 active; AID 731, 2007; in the data active = activation above about 23%;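 note: 0% = DMSO and 100% = reference agonist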
PPARg SRC-2 ag – agonists of PPARg-SRC-2 recruitment, primary screen, biochemical, HTS. Peroxisome proliferator-activated receptor gamma (Homo sapiens), P37231. PPARgamma LBD-SRC-2 recruitment. 0.34% of 200,000 active. activation, % at 8 µM;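 note: 0% = vehicle and 100% = reference agonist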
SRC1 TRFRET art – TR-FRET detection interference compounds, primary screen, artefact control for PPARgamma SRC-1 recruitment agonists, biochemical, TR-FRET emission ratio. TR-FRET detection artefact counter-screen; hits give high values. TR-FRET ratio at 8 µM. 0.34% of 99,000 active. AID 1051, 2008; in the data active = TR-FRET ratio above about 2300
SRC3 TRFRET art – TR-FRET detection interference compounds, artefact control for PPARgamma SRC-3 recruitment agonists, biochemical, TR-FRET ratio; TR-FRET ratio at 8 µM; TR-FRET artefact counter-screen, PPARgamma/SRC-3 format; hits give high values; 0.39% of 99,000 active; in the data active = TR-FRET ratio above about 2000
TR-FRET SRC-2 ct – TR-FRET signal artefacts, primary screen, artefact control for PPARgamma SRC-2 agonist project, biochemical; TR-FRET artefact counter-screen; hits give high values; TR-FRET ratio at 8 µM; 0.4% of 200,000 active; AID 1049, 2008; in the data active = TR-FRET ratio above about 2000
PPARg SRC2 ag – agonists of PPARgamma SRC-2 coactivator recruitment, confirmation, biochemical, HTS; 52% of 790 active; shares compounds with PPARg SRC-3 ag; biochemical SRC-2 recruitment by PPARgamma; activation, % at 8 µM;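 note: 0% = vehicle alone and 100% = reference agonist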
PPARg SRC1 conf – PPARgamma agonists recruiting SRC-1 coactivator, confirmation, biochemical | 43% of 790 active | shares compounds with PPARg SRC-3 ag | activation, % at 8 µM | PPARgamma–SRC-1 coactivator recruitment biochemical assay | AID 1300, 2008; in the data active = activation above about 20%;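 note: 0% = vehicle wells and 100% = reference agonist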
PPARg SRC3 conf – PPARgamma-driven SRC-3 coactivator recruitment agonists, confirmation, biochemical | shares compounds with PPARg SRC-3 ag | biochemical PPARgamma-SRC-3 coactivator recruitment, agonist mode | activation, % at 8 µM | 29% of 790 active | AID 1301, 2008; in the data active = activation above about 24%;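 note: 0% = vehicle wells and 100% = reference agonist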
Starred values were filed as active, the others as inactive; x = no result shown. Cut-off read from the data, not from the text of the source, unless noted: active = activation above about 22%; inactive = the rest.

SMILES	PPARg SRC1 recr	PPARg SRC-3 ag	PPARg SRC-2 ag	SRC1 TRFRET art	SRC3 TRFRET art	TR-FRET SRC-2 ct	PPARg SRC2 ag	PPARg SRC1 conf	PPARg SRC3 conf
Cn1cc(Cl)c(-c2n[nH]c(=S)n2-c2ccccc2)n1	29.5*	20.5	35.2*	2497*	2184*	2159*	26.6*	16.4	18.4
CCCCc1ccc(/C=C(\C#N)C(N)=S)s1	4.4	-0.8	0.0	1995	1538	1625	x	x	x
O=[N+]([O-])c1cc(-c2ccc(/C=N/c3nc4ccccn4c3-c3ccco3)o2)ccc1Cl	15.9	27.0*	15.6	x	x	1804	11.8	5.8	6.7
CCOC(=O)c1c(NC(=O)CSc2nc3cc(Cl)ccc3s2)sc(C(C)=O)c1C	2.3	4.9	7.7	1894	1545	1636	x	x	x
O=C(c1ccc(Cl)cc1)c1cnc(-c2ccc(Cl)cc2)s1	7.6	7.0	-2.9	x	x	1525	x	x	x
N#Cc1c(-c2ccccc2)cc(C2CC2)nc1SCC(=O)c1cccs1	23.7*	11.7	7.3	x	x	2112*	53.3*	42.8*	26.3*
Cc1cc(-c2cccc(Br)c2)c(C#N)c(N)n1	21.5*	13.1	25.4*	2711*	2035	1927	5.5	7.5	5.2
CC(C)Cn1c(N)c(-c2nc(C(C)C)c(C(=O)c3ccccc3F)s2)c(=O)n(C)c1=O	-8.9	-2.6	1.0	1670	1461	1485	x	x	x
O=C(Sc1nnc(-c2ccccc2)o1)N1c2ccccc2Sc2ccccc21	16.5	25.2	31.1*	x	x	1691	48.4*	33.6*	32.8*
COc1ccc(C(=O)NC(=S)Nc2ccc(Cc3ccncc3)cc2)cc1	10.4	-1.4	-1.1	1688	1640	1868	x	x	x
Cc1sccc1C1C(C#N)=C(N)SC(N)=C1C#N	10.3	33.5*	22.1*	x	x	1861	3.5	0.9	5.0
COc1ccc(-c2nnc(Nc3ccc(S(=O)(=O)Nc4nccs4)cc3)c3ccccc23)cc1	55.1*	46.5*	17.6	2204	1895	1729	35.3*	25.1*	24.0*
N#CCCN1CCN(C(=S)c2ccc(-c3ccc(Cl)cc3)o2)CC1	23.6*	15.5	0.9	x	x	1605	31.1*	27.7*	18.4
NS(=O)(=O)c1ccc(CNC(=O)c2cc(-c3ccccn3)nc3ccc(Cl)cc23)cc1	62.7*	54.3*	64.1*	3155*	3729*	2879*	33.2*	27.0*	18.4
CS(=O)(=O)Nc1ccc(-c2n[nH]c(=S)n2-c2ccccc2)cc1	19.1*	11.1	13.7	x	x	1649	19.2	12.9	12.4
NC(=O)c1sc2nc(-c3ccco3)ccc2c1N	18.5	30.1*	17.5	x	x	1756	13.7	16.5	9.5
COc1ccc(C(C(N)=O)c2ncc(C(F)(F)F)cc2Cl)cc1OC (stereo not given)	1.4	-1.2	-0.4	1735	1456	1463	x	x	x
COc1ccc(NC(=O)c2oc3cc(C)c(C)cc3c2C)c(OC)c1	-5.5	3.2	-8.8	x	x	1355	x	x	x
Cn1cccc1/C=C1\Cc2ccccc2C1=O	18.8	14.2	24.5*	2340*	1490	1747	-0.5	-2.2	-0.3
CSc1ccccc1-c1nnc(-c2ccc(Cl)cc2Cl)o1	1.9	7.0	3.5	x	x	1526	x	x	x
CC(C)C[C@H](NC(=O)OC(C)(C)C)c1nnc(SCc2cccc(F)c2)o1	14.7	6.3	0.4	x	x	1571	x	x	x
O=C(Nc1ccccc1C(=O)N1CCCCC1)NC1CCCCC1	0.2	4.0	-1.3	1689	1330	1502	x	x	x

Assay outcomes as filed in PubChem.
